{"source": "PubChem BioAssay", "key": {"[1]": {"tested_on": "Wnt5a (protein binding on small-molecule microarray)", "assay": "Wnt5a binders on small-molecule microarray, primary screen, biophysical, 635/667 nm fluorescence (AID 1142);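 also: fluorescence read at 667 nm with signal to noise per printed feature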", "conditions": "635 nm fluorescence, higher = more signal"}, "[2]": {"assay": "cell viability in Huh7 cells, primary screen, cytotoxicity control for HCV replication inhibitor project, CellTiter-Glo luminescence, basal, 48 h (AID 1143);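 also: Huh7 hepatoma cells carrying a hepatitis C replication reporter with no stimulus; test concentration not given here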", "conditions": "Huh7 HCV replicon, higher = more signal, called active from +8 up or from −8 down"}, "[3]": {"assay": "P. aeruginosa biofilm formation inhibitors, primary screen, PAO1 strain, BacTiter-Glo luminescence, LB-PBS (AID 1144)", "conditions": "12 h, higher = more signal"}, "[4]": {"assay": "CREB reporter modulators without forskolin, primary screen, cell-based, PC12, CRE-LacZ reporter, unstimulated (AID 1145)", "conditions": "no forskolin, luminescence, 4.5 h, higher = more signal, called active from +8 up or from −8 down"}, "[5]": {"assay": "CREB reporter modulators under forskolin, primary screen, cell-based, PC12, CRE-LacZ reporter, forskolin-stimulated (AID 1146);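 also: beta-galactosidase reporter signal reflecting CREB driven transcription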", "conditions": "luminescence, 4.5 h, higher = more signal, called active from +8 up or from −8 down"}, "[6]": {"biological_target": "Streptavidin (Streptomyces avidinii) (UniProt P22629)", "sequence (P22629 whole entry, looked up)": "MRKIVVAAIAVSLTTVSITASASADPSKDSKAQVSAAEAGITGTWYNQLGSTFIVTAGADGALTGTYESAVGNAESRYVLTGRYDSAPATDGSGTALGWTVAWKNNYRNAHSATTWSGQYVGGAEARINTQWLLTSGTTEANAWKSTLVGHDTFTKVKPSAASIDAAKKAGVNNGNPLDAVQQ", "assay": "streptavidin binders on small-molecule microarray, primary screen, artefact control for SMM compound annotation, biophysical, 635/667 nm fluorescence (AID 1147);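 also: signal reflects streptavidin binding to arrayed compounds as a control protein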", "conditions": "streptavidin binding, higher = more signal"}, "[7]": {"assay": "small-molecule binders of probe aInhba, primary screen, biochemical, small-molecule microarray, 635/667 nm fluorescence (AID 1148);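 also: score merges 667nm spot fluorescence with signal-to-noise for antibody binding to printed compounds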", "conditions": "higher = more signal"}, "Torsin-1A (Homo sapiens) [8]": {"biological_target": "Torsin-1A (Homo sapiens) (UniProt O14656)", "sequence (O14656 whole entry, looked up)": "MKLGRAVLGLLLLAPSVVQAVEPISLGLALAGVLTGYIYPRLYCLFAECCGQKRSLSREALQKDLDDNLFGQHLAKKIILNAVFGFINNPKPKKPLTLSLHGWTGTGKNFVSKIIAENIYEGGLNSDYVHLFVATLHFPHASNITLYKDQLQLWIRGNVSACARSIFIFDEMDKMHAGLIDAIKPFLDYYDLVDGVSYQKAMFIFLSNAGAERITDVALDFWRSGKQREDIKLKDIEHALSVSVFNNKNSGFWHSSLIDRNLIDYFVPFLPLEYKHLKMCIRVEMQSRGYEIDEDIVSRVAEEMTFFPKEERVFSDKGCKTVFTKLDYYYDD", "assay": "torsin A binders from cell lysate, primary screen, small-molecule microarray, wild-type, 635/667 nm (AID 1149)", "conditions": "COS7 hTOR1A-WT lysate, 635 nm fluorescence, higher = more signal"}, "Torsin-1A (Homo sapiens) [9]": {"biological_target": "Torsin-1A (Homo sapiens) (UniProt O14656)", "assay": "small-molecule binders of mutant TOR1A in lysate, primary screen, cell lysate, small-molecule microarray, COS7 lysate, 635/667 nm fluorescence (AID 1150);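 also: score pools 667 nm emission and signal to noise measuring lysate protein binding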", "conditions": "COS7 hTOR1A mutant lysate, 635 nm fluorescence, higher = more signal"}, "[10]": {"tested_on": "Sonic hedgehog protein (Shh)", "assay": "small-molecule binders of Shh protein, primary screen, biochemical, small-molecule microarray, 635/667 nm fluorescence (AID 1151);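 also: Shh protein binding to compounds spotted on small-molecule microarray slides; score combines spot fluorescence intensity with signal-to-noise across triplicate slides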", "conditions": "small-molecule microarray binding, 635 nm fluorescence; higher = more signal"}, "[11]": {"assay": "E. coli DRC41 culture turbidity changes, primary screen, E. coli filamentation inducer project, strain DRC41, OD650, 48 h (AID 1152);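 also: E. coli MC1000 strain DRC41 lacking acrAB efflux pump and sulA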", "conditions": "E. coli DRC41 (acrAB sulA), higher = more signal, called active from +8 up or from −8 down"}, "[12]": {"assay": "small-molecule binders of probe aLefty1, primary screen, biochemical, small-molecule microarray, 635/667 nm fluorescence (AID 1153);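 also: score merges spot fluorescence with signal-to-noise ratio from the scanned slide images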", "conditions": "higher = more signal"}, "[13]": {"assay": "PSAC antagonists in infected red cells, primary screen, cell-based, P. falciparum Indochina, OD700, 1 h (AID 1154)", "conditions": "P. falciparum Indochina infected RBC osmotic lysis, higher = more signal, called active from +8 up or from −8 down"}, "[14]": {"assay": "PSAC antagonists in infected red cells, primary screen, cell-based, P. falciparum Indochina, OD700, 2 h (AID 1155);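 also: lysis reports solute entry through the parasite surface anion channel PSAC; channel blockers reduce lysis of infected cells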", "conditions": "P. falciparum Indochina infected erythrocytes, osmotic lysis OD700; higher = more signal, called active from +8 up or from −8 down"}, "[15]": {"assay": "osmotic lysis modulators in infected erythrocytes, primary screen, PSAC antagonist project, cell-based, P. falciparum Indochina, OD700, 3 h (AID 1156)", "conditions": "higher = more signal, called active from +8 up or from −8 down"}, "[16]": {"assay": "PSAC antagonists in infected red cells, primary screen, cell-based, P. falciparum Indochina, OD700, 18 h (AID 1157)", "conditions": "P. falciparum Indochina infected erythrocytes, osmotic lysis OD700, 18 h; higher = more signal, called active from +8 up or from −8 down"}, "[17]": {"assay": "modulators of S6 phosphorylation in cells, primary screen, cell-based, A549, cytoblot, luminescence, serum-stimulated (AID 1158);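 also: serum-stimulated A549 lung adenocarcinoma cells; signal is phosphorylated S6 detected by cytoblot immunostaining with HRP secondary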", "conditions": "A549 phospho-S6 cytoblot, 5 h, higher = more signal"}, "[18]": {"biological_target": "NADPH oxidase 2 (Homo sapiens) (UniProt P04839)", "sequence (P04839 whole entry, looked up)": "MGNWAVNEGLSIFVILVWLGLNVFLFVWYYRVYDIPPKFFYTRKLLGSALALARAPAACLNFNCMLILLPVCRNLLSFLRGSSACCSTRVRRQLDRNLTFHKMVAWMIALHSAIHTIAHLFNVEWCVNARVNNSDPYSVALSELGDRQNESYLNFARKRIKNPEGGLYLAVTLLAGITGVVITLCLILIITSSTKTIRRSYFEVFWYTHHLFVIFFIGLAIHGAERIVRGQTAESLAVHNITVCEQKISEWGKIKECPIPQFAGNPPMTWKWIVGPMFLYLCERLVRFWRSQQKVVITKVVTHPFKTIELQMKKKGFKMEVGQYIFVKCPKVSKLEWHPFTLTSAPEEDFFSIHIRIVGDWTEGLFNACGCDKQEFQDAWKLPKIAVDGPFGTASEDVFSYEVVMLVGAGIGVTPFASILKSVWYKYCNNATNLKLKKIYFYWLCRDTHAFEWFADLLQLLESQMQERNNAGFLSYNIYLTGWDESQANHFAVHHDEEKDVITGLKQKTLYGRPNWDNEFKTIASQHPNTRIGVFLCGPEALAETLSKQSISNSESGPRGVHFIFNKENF", "assay": "NOX2-dependent H2O2 signal modulators, primary screen, NOX inhibitor project, cell-based, HEK293-NOX2, PMA-stimulated, Amplex Red fluorescence (AID 1159); also: test concentration not given here", "conditions": "45 min, higher = more signal, called active from +8 up or from −8 down"}, "[19]": {"biological_target": "NADPH oxidase 4 (Homo sapiens) (UniProt Q9NPH5)", "sequence (Q9NPH5 whole entry, looked up)": "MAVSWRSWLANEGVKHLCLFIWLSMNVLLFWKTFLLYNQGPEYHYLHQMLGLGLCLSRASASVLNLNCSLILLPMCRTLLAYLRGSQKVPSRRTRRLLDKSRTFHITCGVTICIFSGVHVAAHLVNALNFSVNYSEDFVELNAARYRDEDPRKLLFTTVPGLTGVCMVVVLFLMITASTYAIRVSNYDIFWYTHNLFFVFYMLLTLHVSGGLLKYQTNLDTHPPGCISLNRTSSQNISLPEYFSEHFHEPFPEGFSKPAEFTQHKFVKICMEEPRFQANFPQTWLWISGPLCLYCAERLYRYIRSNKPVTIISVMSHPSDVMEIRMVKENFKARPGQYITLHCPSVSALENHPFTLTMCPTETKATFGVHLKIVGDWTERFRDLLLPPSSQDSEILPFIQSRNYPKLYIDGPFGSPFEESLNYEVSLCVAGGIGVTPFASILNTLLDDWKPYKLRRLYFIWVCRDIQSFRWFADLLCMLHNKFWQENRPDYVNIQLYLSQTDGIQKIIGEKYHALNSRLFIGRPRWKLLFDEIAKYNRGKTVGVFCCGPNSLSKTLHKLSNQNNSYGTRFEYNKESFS", "assay": "NOX4-dependent H2O2 signal modulators, primary screen, NOX inhibitor project, cell-based, HEK293-NOX4, tetracycline-induced, Amplex Red fluorescence (AID 1160)", "conditions": "45 min, higher = more signal, called active from +8 up or from −8 down"}, "[20]": {"biological_target": "NADPH oxidase 5 (Homo sapiens) (UniProt Q96PH1)", "sequence (Q96PH1 whole entry, looked up)": "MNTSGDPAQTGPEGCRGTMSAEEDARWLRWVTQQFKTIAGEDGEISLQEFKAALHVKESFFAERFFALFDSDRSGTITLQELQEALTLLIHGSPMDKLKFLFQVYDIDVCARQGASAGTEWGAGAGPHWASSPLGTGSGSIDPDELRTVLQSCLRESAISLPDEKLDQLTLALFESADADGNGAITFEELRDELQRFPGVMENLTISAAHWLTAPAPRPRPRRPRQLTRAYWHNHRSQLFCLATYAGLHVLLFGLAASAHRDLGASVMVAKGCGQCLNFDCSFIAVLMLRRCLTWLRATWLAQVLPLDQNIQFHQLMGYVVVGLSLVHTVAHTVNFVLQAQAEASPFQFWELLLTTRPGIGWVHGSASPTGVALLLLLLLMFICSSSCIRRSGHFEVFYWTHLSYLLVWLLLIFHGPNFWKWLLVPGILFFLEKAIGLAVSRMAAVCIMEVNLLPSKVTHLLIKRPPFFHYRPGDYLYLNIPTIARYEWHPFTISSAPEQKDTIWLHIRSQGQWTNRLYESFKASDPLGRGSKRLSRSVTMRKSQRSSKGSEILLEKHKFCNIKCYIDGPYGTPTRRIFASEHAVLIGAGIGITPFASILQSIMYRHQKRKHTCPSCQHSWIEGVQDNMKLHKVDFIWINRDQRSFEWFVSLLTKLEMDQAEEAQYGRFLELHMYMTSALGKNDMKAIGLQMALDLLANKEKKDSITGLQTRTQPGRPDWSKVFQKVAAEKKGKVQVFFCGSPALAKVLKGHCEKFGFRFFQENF", "assay": "NOX5-dependent H2O2 signal modulators, primary screen, NOX inhibitor project, cell-based, HEK293-NOX5, Amplex Red fluorescence (AID 1161)", "conditions": "HEK293-NOX5, ionomycin, 45 min, higher = more signal"}}, "note": "The source made the active and inactive calls. Unless noted, no rule for the calls is given here.", "data": [{"compound": "O=C1C2C=CC(C(O)c3ccc(-c4ccccc4)s3)N(Nc3ccccc3)C2C(=O)N1c1ccccc1", "note": "(stereo not given)", "values": [{"measurement": "composite z-score", "setting": "[1]", "result": 0.155}, {"measurement": "z-score", "setting": "[2]", "result": "-0.514 (inactive)"}, {"measurement": "z-score", "setting": "[3]", "result": "-1.25 (inactive)"}, {"measurement": "z-score", "setting": "[4]", "result": "0.0569 (inactive)"}, {"measurement": "z-score", "setting": "[5]", "result": "0.117 (inactive)"}, {"measurement": "composite z-score", "setting": "[6]", "result": 0.908}, {"measurement": "composite z-score", "setting": "[7]", "result": 0.0183}, {"measurement": "composite z-score", "setting": "Torsin-1A (Homo sapiens) [8]", "result": -0.499}, {"measurement": "composite z-score", "setting": "Torsin-1A (Homo sapiens) [9]", "result": 1.21}, {"measurement": "composite z-score", "setting": "[10]", "result": 0.0134}, {"measurement": "z-score", "setting": "[11]", "result": "-0.517 (inactive)"}, {"measurement": "composite z-score", "setting": "[12]", "result": 0.591}, {"measurement": "z-score", "setting": "[13]", "result": "8.45 (active)"}, {"measurement": "z-score", "setting": "[14]", "result": "2.11 (inactive)"}, {"measurement": "z-score", "setting": "[15]", "result": "0.214 (inactive)"}, {"measurement": "z-score", "setting": "[16]", "result": "1.1 (inactive)"}, {"measurement": "z-score", "setting": "[17]", "result": -0.505}, {"measurement": "z-score", "setting": "[18]", "result": "-0.986 (inactive)"}, {"measurement": "z-score", "setting": "[19]", "result": "-3.23 (inactive)"}, {"measurement": "z-score", "setting": "[20]", "result": -0.493}]}, {"compound": "NCCCCCCNC(=O)[C@H]1C[C@H]2C(=O)N[C@@H](Cc3ccccc3)C(=O)N2[C@H]1c1cccc(OCCO)c1", "values": [{"measurement": "composite z-score", "setting": "[1]", "result": -0.0371}, {"measurement": "z-score", "setting": "[2]", "result": "0.173 (inactive)"}, {"measurement": "z-score", "setting": "[3]", "result": "-0.687 (inactive)"}, {"measurement": "z-score", "setting": "[4]", "result": "-0.545 (inactive)"}, {"measurement": "z-score", "setting": "[5]", "result": "-0.711 (inactive)"}, {"measurement": "composite z-score", "setting": "[6]", "result": 1.09}, {"measurement": "composite z-score", "setting": "[7]", "result": -0.128}, {"measurement": "composite z-score", "setting": "Torsin-1A (Homo sapiens) [8]", "result": 1.24}, {"measurement": "composite z-score", "setting": "Torsin-1A (Homo sapiens) [9]", "result": 0.916}, {"measurement": "composite z-score", "setting": "[10]", "result": 0.16}, {"measurement": "z-score", "setting": "[11]", "result": "0.921 (inactive)"}, {"measurement": "composite z-score", "setting": "[12]", "result": -0.141}, {"measurement": "z-score", "setting": "[13]", "result": "5 (inactive)"}, {"measurement": "z-score", "setting": "[14]", "result": "0.944 (inactive)"}, {"measurement": "z-score", "setting": "[15]", "result": "2.3 (inactive)"}, {"measurement": "z-score", "setting": "[16]", "result": "0.472 (inactive)"}, {"measurement": "z-score", "setting": "[17]", "result": -0.147}, {"measurement": "z-score", "setting": "[18]", "result": "0.997 (inactive)"}, {"measurement": "z-score", "setting": "[19]", "result": "0.736 (inactive)"}, {"measurement": "z-score", "setting": "[20]", "result": 0.392}]}, {"compound": "CN1C(=O)C2C=CC(C(O)C=Cc3ccc([N+](=O)[O-])cc3)N(Nc3ccccc3)C2C1=O", "note": "(stereo not given)", "values": [{"measurement": "composite z-score", "setting": "[1]", "result": 0.286}, {"measurement": "z-score", "setting": "[2]", "result": "-0.143 (inactive)"}, {"measurement": "z-score", "setting": "[3]", "result": "-0.585 (inactive)"}, {"measurement": "z-score", "setting": "[4]", "result": "0.426 (inactive)"}, {"measurement": "z-score", "setting": "[5]", "result": "0.528 (inactive)"}, {"measurement": "composite z-score", "setting": "[6]", "result": 1.16}, {"measurement": "composite z-score", "setting": "[7]", "result": 0.0497}, {"measurement": "composite z-score", "setting": "Torsin-1A (Homo sapiens) [8]", "result": 0.0394}, {"measurement": "composite z-score", "setting": "Torsin-1A (Homo sapiens) [9]", "result": -0.0071}, {"measurement": "composite z-score", "setting": "[10]", "result": 0.428}, {"measurement": "z-score", "setting": "[11]", "result": "-1.84 (inactive)"}, {"measurement": "composite z-score", "setting": "[12]", "result": -0.139}, {"measurement": "z-score", "setting": "[13]", "result": "6.52 (inactive)"}, {"measurement": "z-score", "setting": "[14]", "result": "1.48 (inactive)"}, {"measurement": "z-score", "setting": "[15]", "result": "0.86 (inactive)"}, {"measurement": "z-score", "setting": "[16]", "result": "1.32 (inactive)"}, {"measurement": "z-score", "setting": "[17]", "result": -1.05}, {"measurement": "z-score", "setting": "[18]", "result": "-1.57 (inactive)"}, {"measurement": "z-score", "setting": "[19]", "result": "-3.82 (inactive)"}, {"measurement": "z-score", "setting": "[20]", "result": -2.44}]}, {"compound": "COCCOC(=O)N1C(=O)[C@@]2(c3cc(C#CC4(O)CCCCCC4)ccc31)[C@H](c1ccccc1OCCO)N1[C@H](c3ccccc3)[C@H](c3ccccc3)OC(=O)[C@H]1[C@@H]2C(=O)N1CCc2cc(OC)c(OC)cc2C1", "values": [{"measurement": "composite z-score", "setting": "[1]", "result": 0.305}, {"measurement": "z-score", "setting": "[2]", "result": "-3.17 (inactive)"}, {"measurement": "z-score", "setting": "[3]", "result": "-0.665 (inactive)"}, {"measurement": "z-score", "setting": "[4]", "result": "-1.29 (inactive)"}, {"measurement": "z-score", "setting": "[5]", "result": "1.03 (inactive)"}, {"measurement": "composite z-score", "setting": "[6]", "result": 0.738}, {"measurement": "composite z-score", "setting": "[7]", "result": -0.0496}, {"measurement": "composite z-score", "setting": "Torsin-1A (Homo sapiens) [8]", "result": 0.0651}, {"measurement": "composite z-score", "setting": "Torsin-1A (Homo sapiens) [9]", "result": 0.336}, {"measurement": "composite z-score", "setting": "[10]", "result": 1.11}, {"measurement": "z-score", "setting": "[11]", "result": "0.109 (inactive)"}, {"measurement": "composite z-score", "setting": "[12]", "result": 0.379}, {"measurement": "z-score", "setting": "[13]", "result": "2.53 (inactive)"}, {"measurement": "z-score", "setting": "[14]", "result": "0.888 (inactive)"}, {"measurement": "z-score", "setting": "[15]", "result": "0.467 (inactive)"}, {"measurement": "z-score", "setting": "[16]", "result": "0.773 (inactive)"}, {"measurement": "z-score", "setting": "[17]", "result": 0.495}, {"measurement": "z-score", "setting": "[18]", "result": "1.25 (inactive)"}, {"measurement": "z-score", "setting": "[19]", "result": "0.534 (inactive)"}, {"measurement": "z-score", "setting": "[20]", "result": 1.82}]}]}
